In ChEMBL document CHEMBL1157539, “Thousands of chemical starting points for antimalarial lead identification” (Nature, 2010):

Tests used:
Assay type in all cases: functional
Plasmodium falciparum [1] = assay: GSK_TCMDC: Inhibition of Plasmodium falciparum 3D7 in whole red blood cells, using parasite LDH activity as an index of growth. Test compounds present at 2uM
Plasmodium falciparum [2] = assay: GSK_TCMDC: Inhibition of Plasmodium falciparum Dd2 in whole red blood cells, using parasite LDH activity as an index of growth. Test compounds present at 2uM
HepG2 = assay: GSK_TCMDC: Percent inhibition of human HepG2 cell line. Test compounds present at 10uM.

| Structure (SMILES) | Inhibition (Plasmodium falciparum [1]) [%] | Inhibition (Plasmodium falciparum [2]) [%] | Inhibition (HepG2) [%] |
| --- | --- | --- | --- |
| O=C(Nc1cccc(-c2nn3ccccc3c2-c2ccnc(Nc3cccc(C(F)(F)F)c3)n2)c1)c1c(F)cccc1F | 97 | 91 | 43 |
| N#Cc1ccc(CN2CCC(NC(=O)c3ccc(-c4nnc(-c5cccc6ccccc56)o4)cc3)CC2)cc1 | 98 | 14 | 37 |
| CC(CN(C)C)C(=O)Nc1ccc(-c2csc(-c3nc4ccccc4[nH]3)c2)cc1 (stereo unspecified) | 84 | 19 | 28 |
| Br.COc1cc(CCON2C(N)=NC(N)=NC2(C)C)cc(OC)c1OC | 93 | 95 | 59 |
| CC(C)N1CCC(NC(=O)N2CCCN(c3ncnc4cc(-c5ccc(Cl)cc5)sc34)CC2)CC1.O=C(O)C(F)(F)F | 81 | 7 | 6 |
| Br.C=CCc1cc(C)ccc1OCCCON1C(N)=NC(N)=NC1(C)C | 96 | 96 | 64 |
| Cc1ccccc1C1CCN(C2CCC(NC(=O)/C=C/c3cccc(Cl)c3)CC2)CC1 (stereo unspecified) | 98 | 34 | 70 |
| CCCNC(=O)C1Cc2c([nH]c3cc(Br)ccc23)C2(CCN(CCc3ccccc3)CC2)N1 (stereo unspecified) | 92 | 26 | 15 |
| Cc1cc(-c2ccc(CNCCc3cccs3)cc2)ccc1S(=O)(=O)NCc1ccccc1.O=C(O)C(F)(F)F | 94 | 0 | 28 |
| CC(C)CCNC(=O)C1Cc2c([nH]c3cc(Br)ccc23)C2(CCN(Cc3ccccc3)CC2)N1 (stereo unspecified) | 96 | 45 | 10 |
| Cc1nc2nc(N)nc(N)c2c(C)c1Cc1ccc(Cl)cc1.Cl | 94 | 22 | 62 |
| CC(C)(C)c1ccc(CN2CCC(CNC(=O)c3cc(-c4ccccc4C(F)(F)F)cs3)C2)cc1.O=C(O)C(F)(F)F (stereo unspecified) | 92 | 11 | 61 |
| CN(C)c1ccc(-c2csc(C(=O)NCC3CCN(CCC(C)(C)C)C3)c2)cc1.O=C(O)C(F)(F)F (stereo unspecified) | 87 | 16 | 29 |
| CC(C)(C)NCc1cc(Nc2ccnc3cc(Cl)ccc23)ccc1F | 100 | 100 | 21 |
| O=C(Nc1ccc(OC2CCN(Cc3ccsc3)C2)c(Cl)c1)c1ccco1.O=C(O)C(F)(F)F (stereo unspecified) | 93 | 96 | 0 |
| CCCCCCn1c(Sc2ccc(C#N)c([N+](=O)[O-])c2)nnc1-c1cccs1 | 97 | 60 | 26 |
| COc1cc(C2Nc3ccc4ccccc4c3C3=C2C(=O)CC(C)(C)C3)ccc1Oc1ccc([N+](=O)[O-])cc1C#N (stereo unspecified) | 99 | 94 | 8 |
| COc1cc2nc(N3CCC(CNC(=O)c4ccc(OC(F)(F)F)cc4)CC3)nc(N)c2cc1OC.O=C(O)C(F)(F)F | 100 | 98 | 16 |
| Clc1ccc(OCc2ccccc2)c(-c2nc(-c3nc4ncc(Br)cc4[nH]3)cs2)c1 | 100 | 77 | 0 |
| Cn1cncc1-c1cc2c(Nc3ccc(OCc4ccccc4)cc3)ncnc2cn1 | 99 | 75 | 0 |
| CC(C)c1nc2c(N)nc(N)nc2nc1N | 84 | 0 | 64 |

| Structure (SMILES) | Inhibition (Plasmodium falciparum [1]) [%] | Inhibition (Plasmodium falciparum [2]) [%] | Inhibition (HepG2) [%] |
| --- | --- | --- | --- |
| Cc1cccc2nc(-c3ccc(-c4cccc(CN5CCC(CO)CC5)c4)s3)[nH]c12.O=C(O)C(F)(F)F | 99 | 61 | 20 |
| COc1ccccc1Nc1nc(NC2CCN(C)CC2)cc(-c2cccc(C(F)(F)F)c2)n1.O=C(O)C(F)(F)F | 95 | 71 | 100 |
| Cc1cc(N/N=C/c2ccccc2[N+](=O)[O-])c2ccccc2n1 | 100 | 100 | 10 |
| Nc1nc(N)c2c(ccc3[nH]ccc32)n1 | 88 | 0 | 58 |
| COc1cc(OC)cc(-c2nn(-c3ccc([N+](=O)[O-])cc3C#N)c(=S)n2CC2CCCO2)c1 (stereo unspecified) | 98 | 75 | 9 |
| CC1CCCC(NC(=O)CCOc2ccccc2)C1 (stereo unspecified) | 96 | 32 | 0 |
| O=C(/C=C/c1ccc(Cl)c(Cl)c1)NCCCCCN1CCCN(C(=O)Nc2ccc(F)c(Cl)c2)CC1 | 95 | 0 | 31 |
| COc1ccc(C2=[N+]([O-])c3ccccc3C2=O)cc1 | 93 | 61 | 2 |
| CC1CN(Cc2ccc(C#N)cc2)CCN1c1ccc(NC(=O)c2cccs2)cc1.O=C(O)C(F)(F)F (stereo unspecified) | 93 | 89 | 8 |
| CN(C)c1cccc2c(S(=O)(=O)Nc3cccc(CCN4CCC(N5CCCCC5)CC4)c3)cccc12 | 98 | 54 | 41 |
| CS(=O)(=O)CCNCc1cccc(-c2cc3nccc(Nc4ccc(Oc5ccccc5)cc4)c3cc2Cl)c1 | 100 | 82 | 2 |
| O=C(CCc1c[nH]cn1)Nc1ccc(-c2cccc(-c3nc4ccccc4[nH]3)c2)cc1 | 100 | 42 | 12 |
| COc1ccc2ncc(F)c(CCN3CCC(NCc4cc(F)c5c(c4)OCCO5)CC3)c2n1.Cl | 100 | 67 | 15 |
| CCCCCN1CCN(Cc2cccc(NC(=O)c3ccc(Cl)c(Cl)c3)c2)CC1.O=C(O)C(F)(F)F | 90 | 33 | 24 |
| Cc1ccccc1CCNC(=O)c1cnc(N2CCN(c3ccncc3)CC2)c(Cl)c1.O=C(O)C(F)(F)F | 100 | 95 | 36 |
| CN(CCCN)CCCNc1ccnc2cc(Cl)ccc12 | 100 | 0 | 1 |
| c1ccc2c3c(ccc2c1)Sc1c(ccc2ccccc12)N3 | 92 | 31 | 0 |
| Cc1cc2nc(-c3ccc(SCC(=O)Nc4ccc5c(c4)OCCO5)nc3)[nH]c2cc1C | 85 | 6 | 17 |
| CCCCC(CC)C(=O)C(NC(=O)[C@H](CSC(c1ccccc1)(c1ccccc1)c1ccccc1)NC(=O)OC(C)(C)C)C(=O)OC (stereo partly specified) | 88 | 31 | 8 |
| CC(C)(C)c1ccc(CNCC(C)(C)c2nc(-c3ccnc(N)n3)c(-c3ccc(Cl)c(O)c3)[nH]2)cc1.Cl | 100 | 54 | 28 |
| O=C(Nc1ccc2c(c1)CCC2)c1ccc(CN2CCCN(Cc3cccc(O)c3)CC2)cc1.O=C(O)C(F)(F)F | 88 | 46 | 45 |

| Structure (SMILES) | Inhibition (Plasmodium falciparum [1]) [%] | Inhibition (Plasmodium falciparum [2]) [%] | Inhibition (HepG2) [%] |
| --- | --- | --- | --- |
| Cc1cc(N(C)C)nc(Nc2ccc(NC(=O)c3ccc(F)cc3)cc2)n1 | 100 | 21 | 8 |
| Cn1cncc1C(=O)Nc1cccc(-c2ccc(-c3nc4ccccc4[nH]3)cc2)c1 | 99 | 11 | 0 |
| Cc1cccc2nc(-c3ccc(-c4ccc(CNCCNC(=O)c5ccnn5C)cc4)s3)[nH]c12.O=C(O)C(F)(F)F | 100 | 97 | 20 |
| COCCNCc1cccc(-c2cccc(CNC3CCN(Cc4ccccc4)CC3)c2)c1.O=C(O)C(F)(F)F | 100 | 99 | 28 |
| O=C(/C=C/c1ccc(Cl)cc1)NCCCCCN1CCC(C(=O)Nc2ccc(Cl)c(Cl)c2)CC1 | 100 | 0 | 47 |
| CCN1CCN(c2cc(C)c3cc(NC(=O)c4ccc(N(CC)CC)cc4)ccc3n2)CC1 | 95 | 41 | 38 |
| CC(C)CC(=O)Nc1cc(=O)[nH]c2nc(-c3ccccc3)nn12 | 89 | 85 | 0 |
| CCCc1ccc(NC(=O)c2cccc(CN3CCCN(Cc4cccc(O)c4)CC3)c2)cc1.O=C(O)C(F)(F)F | 97 | 40 | 15 |
| Cl.O=C(Nc1ccccc1Br)N[C@@H]1CCN(c2ccnc3ccccc23)C1 | 91 | 90 | 25 |
| CCCc1cc(C(=O)N[C@@H](Cc2ccccc2)[C@H](O)CNC2CCOCC2)c(F)c(N2CCCCS2(=O)=O)c1 | 97 | 97 | 0 |
| Cl.O=C(NCCCCN1CCC(c2ccc3c(c2OCCO)CCCC3)CC1)c1ccc2oc(-c3ccc(C(F)(F)F)cc3)cc2c1 | 93 | 56 | 54 |
| COCCn1c(-c2cccc(Cl)c2)nn(-c2ccc([N+](=O)[O-])cc2C#N)c1=S | 100 | 100 | 7 |
| Cc1ccc(F)cc1S(=O)(=O)NCC(C)c1ccc(NC(=O)Nc2cccc(F)c2)cc1 (stereo unspecified) | 95 | 5 | 20 |
| CCN(CCCN1CCCCC1)c1cc(C)nc(Nc2ccc(C)c(Cl)c2)n1.O=C(O)C(F)(F)F | 100 | 100 | 32 |
| Cc1cc(O)c(CN2CCN(Cc3cccs3)CC2)cc1C(C)C | 98 | 97 | 7 |
| CN(CCC(O)c1ccc(Cl)c(Cl)c1)CC1CC1C(=O)c1ccccc1 (stereo unspecified) | 98 | 96 | 11 |
| O=C(c1cccc(-c2noc(C(F)(F)F)n2)c1)N1CCN(c2nsc3ccccc23)CC1 | 90 | 81 | 18 |
| O=C(/C=C/c1ccc(Cl)c(Cl)c1)NCCCCCN1CCN(C(=O)Nc2ccc(Cl)c(C(F)(F)F)c2)CC1 | 100 | 0 | 22 |
| Cl.Nc1ccnc2ccc(NC(=O)CCCCCc3ccccc3)cc12 | 96 | 30 | 47 |
| O=C(N[C@H](Cc1ccc(Cl)cc1)C(=O)N1CCN(c2ccnc3cc(Cl)ccc23)CC1)[C@H]1Cc2ccccc2CN1.O=C(O)C(F)(F)F | 85 | 41 | 16 |
